About 83,000 compounds went through this panel and 20% of them were active in at least one assay; those are over-represented in the sample as a whole.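 Growth was measured after 48 h exposure to one concentration of compound in 96-well plates. Values under 10 count as active.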 Unmarked numbers belong to inactive results. The source made the active and inactive calls.

The assay deals with MALME-3M melanoma. Description: NCI-60 one-dose screen, 48 h (100 = growth as untreated, 0 = no growth, -100 = all killed). The following applies: 10 µM unless noted.
On to `COc1ccc2ncccc2c1Cc1c(OC)ccc2ncccc12`, for which the growth is 55.9%.
The value for `COc1cc(C2CC(C3C(=O)N(C)C(=O)N(C)C3=O)=NN2c2cc(Cl)cc(Cl)c2)cc(OC)c1OC` (centres undefined) was 89.1%; that for `Cc1sc2nc(NCc3ccccc3)[nH]c(=O)c2c1C` was 75.7%.
The same measure for `Cc1cc2c(cc1C)[n+](Cc1ccc3ccccc3n1)cn2Cc1ccc2ccccc2n1`: -28% (active); for `COc1cc(/C=C2\CN(S(=O)(=O)c3ccc(C)cc3)C/C(=C\c3cc(CN4CCOCC4)c(O)c(OC)c3)C2=O)cc(CN2CCOCC2)c1O`: -25.7% (active); for `O=C1NCCc2c1noc2-c1ccccc1`: 108%.
The same measure for `C[C@]12CCC(=O)C=C1CC[C@H]1[C@@H]3C[C@@H](O)[C@](O)(C(=O)CO)[C@@]3(C)C[C@H](O)[C@@]12F`: 87%.
For the molecule `C/C(=C\CCc1ccsc1)CC/C=C(\C)CCCN1CCSCC1`, the growth was 98.4%.
Turning to `COC(=O)Nc1ccc2ccc3c(NC(=O)OC)ccc4ccc1c2c43` (tested in a mixture with another compound), the growth is 68.8%.
The value for `O=C(Nc1nc2c(C(F)(F)F)cccc2s1)c1cc(Cl)ccc1O` was -24.8% (active).
As to `COc1cc(C2=NN(C=O)C(c3cccc(Nc4ccnc5cc(Cl)ccc45)c3)C2)cc(OC)c1OC` (centres undefined), the growth is 89.3%.
The same measure for `COc1cccc(-c2nc(-c3ccc(N)cc3)co2)c1`: 114%.
The value for `C[C@@H]1[C@H]2[C@H](C=C3[C@@H]4CC[C@H]5Cc6nc7c(nc6C[C@]5(C)[C@H]4C[C@@H](O)[C@@]32C)C[C@@H]2CC[C@H]3C4=C[C@@H]5O[C@@]6(CC[C@](C)(CO)O6)[C@@H](C)[C@@]5(O)[C@@]4(C)[C@H](O)C[C@@H]3[C@@]2(C)C7)O[C@]12CCC(C)(C)O2` was 38.8%; that for `O=C(CNC(=O)c1cccc2ccccc12)Nc1ccccc1Oc1cccc(O)c1` was 63.6% [5 µM]; that for `CCN(CC)CCNCC(=O)Oc1ccc(/C=C/C(=O)CC(=O)/C=C/c2ccc(OC(=O)CNCCN(CC)CC)c(OC)c2)cc1OC` was -0.278% (active).
On to `COc1ccc(-c2cc(-c3nnc(SCC(=O)Nc4ccc(C(C)=O)cc4)n3-c3ccccc3)c3ccccc3n2)cc1OC`, for which the growth is 97.2%.
Consider `COc1ccc2c(c1)[n+](=O)c(C(=O)/C=C/c1cc(OC)c(OC)c(OC)c1)c(C)n2[O-]`, for which the growth is 91.8%.
As for `COc1ccc(-c2nc3sc4c(c3c(=O)[nH]2)CCCCCC4)cc1`, the growth is 8.18% (active).
The value for `CC(=O)Nc1c(Cl)cc2c(c1Cl)Cc1cc([N+](=O)[O-])ccc1-2` was 68.2%; that for `CCN(CC)CCCCCCCNc1c2ccc(Cl)cc2nc2ccc(OC)cc12` was -20.6% (active); that for `COc1cc(/C=C/c2cc(/C=C/c3ccc(O)c(OC)c3)n(C(=O)c3ccc(Cl)cc3)n2)ccc1O` was 44.6%.
The same measure for `Cc1n(Cc2ccc3ccccc3c2)c2ccccc2[n+]1Cc1ccc2ccccc2c1`: -39.7% (active); for `CCn1cnc(C[C@H](NC(=O)[C@H](CCCCNC(=O)Nc2cc(C(F)(F)F)cc(C(F)(F)F)c2)NC(=O)Nc2cc(C(F)(F)F)cc(C(F)(F)F)c2)C(=O)OC)c1`: -69.6% [100 µM] (active); for `O=C(Nc1cccc(-n2cc(-c3ccncc3)c(-c3cc(O)cc(Cl)c3)n2)c1)Nc1ccc(Cl)c(Cl)c1`: -35.1% (active).
The value for `Oc1ccc(/C=N/Nc2nc3ccccc3s2)c(O)c1` was 52.4%; that for `Cc1csc(C#Cc2cncc(O)c2)n1` was 96.7%.
With `COc1cc(/C=C/C(=O)CC(=O)/C=C/c2ccc(OC(=O)CCNC34CC5CC(CC(C5)C3)C4)c(OC)c2)ccc1OC(=O)CCNC12CC3CC(CC(C3)C1)C2`, the growth was 38.6%.
The same measure for `N/C(=N\C(N)=N\c1nc2ccccc2s1)c1ccnc(Cl)c1`: 64.9%; for `COc1ccc(NS(=O)(=O)N2CCCCC2)cc1`: 117%; for `C=C1CCC2C(C)(COC(=O)CC)C(OC(=O)CC)CCC2(C)C1C/C=C1/C(=O)OCC1OC(=O)CC` (centres undefined): 2.98% (active).
The value for `Cc1[nH]ccc2cc3nc4ccccc4c3cc12` was 29.8%; that for `CC(C)=CCCC(C)c1ccc(C)c2c1OCN(CC1CCNCC1)C2` (centres undefined) was 94.1%.
Take `COc1ccc2c(c1)sc1nc(-c3ccc(N(C)C)cc3)cn12`: the growth was 112%.
The same measure for `COc1cc(/C=C/C(=O)C(C(=O)/C=C/c2ccc(OC(=O)CCNc3nnc(C)s3)c(OC)c2)C(=O)CCNc2nnc(C)s2)ccc1OC(=O)CCNc1nnc(C)s1`: -29.7% (active).

Values taken from PubChem BioAssay (NCI).
